Results published in PubChem BioAssay (EPA / NIEHS).
The source made the active and inactive calls. Rule for the calls: active = hit-call score of the fitted dose curve at least 0.9, where 1 is the maximum; inactive = score below 0.9.

How the values were obtained:
[1] = read-out: Vascular cell adhesion molecule 1 (VCAM1), VCAM1 (gene 7412); experiment: BSK_CASM3C_VCAM1: BioMAP Diversity Plus: CASM3C Assay for Vascular cell adhesion molecule 1 (VCAM1) Biomarker Activity (AID 2283055); details: primary human coronary artery smooth muscle cells; actives raise or lower the signal;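 note: VCAM-1 protein level quantified by ELISA on the cells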
[2] = read-out: Collagen III, COL3A1 (gene 1281); experiment: BSK_hDFCGF_CollagenIII: BioMAP Diversity Plus: hDFCGF Assay for Collagen III Biomarker Activity (AID 2283056); details: primary human foreskin fibroblasts; actives raise or lower the signal
Procedure, shortened: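 Human foreskin primary fibroblasts were exposed to test chemicals for 24 h, after which collagen III was quantified by ELISA. Activity was fitted bidirectionally against DMSO as negative control and baseline.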

[3] = read-out: Epidermal growth factor receptor (EGFR), EGFR (gene 1956); experiment: BSK_hDFCGF_EGFR: BioMAP Diversity Plus: hDFCGF Assay for Epidermal growth factor receptor (EGFR) Biomarker Activity (AID 2283057); details: primary human foreskin fibroblasts; actives raise or lower the signal
Procedure, shortened: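 Cell-based multiplexed assay in primary human foreskin fibroblasts. EGFR is read by ELISA 24 h after treatment and compared with DMSO controls.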

[4] = read-out: Interleukin-8 (IL8), CXCL8 (gene 3576); experiment: BSK_hDFCGF_IL8: BioMAP Diversity Plus: hDFCGF Assay for Interleukin-8 (IL8) Biomarker Activity (AID 2283058); details: primary human foreskin fibroblasts; actives raise or lower the signal
Procedure, shortened: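 hDFCGF human dermal fibroblasts; 24 h chemical exposure; IL-8 by ELISA; bidirectional curve fit vs DMSO baseline; gain or loss of signal scored.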

[5] = BSK_hDFCGF_Proliferation: Cell Proliferation Assessment in the BioMAP Diversity Plus: hDFCGF Assay (AID 2283059); details: primary human foreskin fibroblasts;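 note: curves fitted for both rise and fall of signal versus DMSO baseline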
Procedure, shortened: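 This proliferation readout used SRB total-protein staining of human foreskin fibroblasts […], normalized to DMSO with bidirectional curve fitting.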

[6] = BSK_hDFCGF_SRB: Viability Assessment in the BioMAP Diversity Plus: hDFCGF Assay (AID 2283061); details: primary human foreskin fibroblasts;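 note: cells exposed to compound for 24 h before the read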
Procedure, shortened: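 Human foreskin primary fibroblasts were treated with compound and assessed 24 h after dosing. Total protein was measured by sulforhodamine B staining (0.1% SRB after 10% TCA fixation, 560 nm read) as a cytotoxicity marker, with bidirectional fitting against DMSO baseline.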

[7] = read-out: TIMP metallopeptidase inhibitor 1 (TIMP1), TIMP1 (gene 7076); experiment: BSK_hDFCGF_TIMP1: BioMAP Diversity Plus: hDFCGF Assay for TIMP metallopeptidase inhibitor 1 (TIMP1) Biomarker Activity (AID 2283062); details: primary human foreskin fibroblasts; actives raise or lower the signal
Procedure, shortened: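 Primary human foreskin fibroblasts in the hDFCGF system were dosed with compound for 24 h, then TIMP-1 was measured by ELISA. Activity was fitted bidirectionally relative to DMSO control; parallel SRB staining assessed cytotoxicity.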

[8] = read-out: Matrix Metallopeptidase 1 (MMP1), MMP1 (gene 4312); experiment: BSK_hDFCGF_MMP1: BioMAP Diversity Plus: hDFCGF Assay for Matrix Metallopeptidase 1 (MMP1) Biomarker Activity (AID 2283064); details: primary human foreskin fibroblasts; actives raise or lower the signal
Procedure, shortened: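 MMP1 levels quantified by ELISA 24 h after dosing human dermal fibroblast cultures, with parallel SRB total-protein staining for overt cytotoxicity. Data fitted in both directions against DMSO baseline.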

[9] = read-out: Vascular cell adhesion molecule 1 (VCAM1), VCAM1 (gene 7412); experiment: BSK_hDFCGF_VCAM1: BioMAP Diversity Plus: hDFCGF Assay for Vascular cell adhesion molecule 1 (VCAM1) Biomarker Activity (AID 2283065); details: primary human foreskin fibroblasts; actives raise or lower the signal;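 for AC50: VCAM-1 protein level quantified by ELISA after 24 h chemical exposure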
Procedure, shortened: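 Primary human foreskin fibroblasts (hDFCGF system) were dosed with chemical and VCAM-1 was measured by ELISA 24 h later. Bidirectional curve fitting used DMSO as negative control and activity baseline.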

[10] = read-out: Plasminogen activator inhibitor-1 (PAI1), SERPINE1 (gene 5054); experiment: BSK_hDFCGF_PAI1: BioMAP Diversity Plus: hDFCGF Assay for Plasminogen activator inhibitor-1 (PAI1) Biomarker Activity (AID 2283066); details: primary human foreskin fibroblasts; actives raise or lower the signal
Procedure, shortened: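 Human skin fibroblast cultures receive chemical for 24 h before PAI-1 is measured by ELISA; signal changes are fitted bidirectionally against DMSO-treated wells.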

[11] = read-out: Intercellular Adhesion Molecule 1 (ICAM1), ICAM1 (gene 3383); experiment: BSK_KF3CT_ICAM1: BioMAP Diversity Plus: KF3CT Assay for Intercellular Adhesion Molecule 1 (ICAM1) Biomarker Activity (AID 2283067); details: primary human keratinocytes with fibroblasts; actives raise or lower the signal
Procedure, shortened: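 Human keratinocyte plus foreskin fibroblast primary co-culture was exposed to chemical for 24 h. ICAM-1 was then quantified by ELISA, and the data were fit bidirectionally against DMSO as the negative control and baseline.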

[12] = read-out: Interferon-gamma inducible Protein 10 (IP10), CXCL10 (gene 3627); experiment: BSK_KF3CT_IP10: BioMAP Diversity Plus: KF3CT Assay for Interferon-gamma inducible Protein 10 (IP10) Biomarker Activity (AID 2283068); details: primary human keratinocytes with fibroblasts; actives raise or lower the signal
Procedure, shortened: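 Signal is secreted/surface IP-10 by ELISA in a human primary skin co-culture of keratinocytes and foreskin fibroblasts, taken 24 h post-dosing; DMSO served as negative control.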

[13] = BSK_KF3CT_SRB: Viability Assessment in the BioMAP Diversity Plus: KF3CT Assay (AID 2283069); details: primary human keratinocytes with fibroblasts
Procedure, shortened: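 Cytotoxicity was gauged by SRB staining (0.1% SRB, 10% TCA fixation, 560 nm) of parallel cultures at 24 h. The cells were primary human skin keratinocytes co-cultured with fibroblasts, and activity was fitted in both directions against DMSO.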

[14] = read-out: Interleukin-1 alpha (IL1a), IL1A (gene 3552); experiment: BSK_KF3CT_IL1a: BioMAP Diversity Plus: KF3CT Assay for Interleukin-1 alpha (IL1a) Biomarker Activity (AID 2283070); details: primary human keratinocytes with fibroblasts; actives raise or lower the signal
Procedure, shortened: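 IL-1a was detected by ELISA 24 h after chemical treatment of a co-culture of human skin keratinocytes and foreskin fibroblasts. Gain or loss of signal was fitted against the DMSO baseline.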

[15] = read-out: TIMP metallopeptidase inhibitor 2 (TIMP2), TIMP2 (gene 7077); experiment: BSK_KF3CT_TIMP2: BioMAP Diversity Plus: KF3CT Assay for TIMP metallopeptidase inhibitor 2 (TIMP2) Biomarker Activity (AID 2283071); details: primary human keratinocytes with fibroblasts; actives raise or lower the signal
Procedure, shortened: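 Measurements come from ELISA detection of TIMP-2 at 24 hours in a dosed human keratinocyte and foreskin fibroblast co-culture. DMSO serves as negative control and baseline.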

[16] = read-out: C-C motif chemokine 2 (Homo sapiens) (UniProt P13500); experiment: BSK_KF3CT_MCP1: BioMAP Diversity Plus: KF3CT Assay for Monocyte Chemoattractant Protein 1 (MCP1/CCL2) Biomarker Activity (AID 2283073); details: primary human keratinocytes with fibroblasts; actives raise or lower the signal
Procedure, shortened: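 Human keratinocyte plus foreskin fibroblast primary co-culture exposed to chemical for 24 h. MCP-1 levels measured by ELISA. Bidirectional curve fitting relative to DMSO negative control as baseline.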

[17] = read-out: Matrix Metallopeptidase 9 (MMP9), MMP9 (gene 4318); experiment: BSK_KF3CT_MMP9: BioMAP Diversity Plus: KF3CT Assay for Matrix Metallopeptidase 9 (MMP9) Biomarker Activity (AID 2283074); details: primary human keratinocytes with fibroblasts; actives raise or lower the signal
Procedure, shortened: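 MMP-9 quantified by ELISA after 24 h chemical treatment of primary human skin keratinocyte/fibroblast co-cultures; gain or loss fitted against DMSO, with parallel SRB staining (0.1% SRB, 560 nm) for overt cytotoxicity.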

[18] = read-out: Transforming growth factor beta 1 (TGFb1), TGFB1 (gene 7040); experiment: BSK_KF3CT_TGFb1: BioMAP Diversity Plus: KF3CT Assay for Transforming growth factor beta 1 (TGFb1) Biomarker Activity (AID 2283072); details: primary human keratinocytes with fibroblasts; actives raise or lower the signal
Procedure, shortened: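 TGF-b1 ELISA on a 24 h dosed co-culture of human keratinocytes and foreskin fibroblasts; cytotoxicity tracked in parallel cultures by SRB staining.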

[19] = read-out: Monokine induced gamma interferon (MIG), CXCL9 (gene 4283); experiment: BSK_hDFCGF_MIG: BioMAP Diversity Plus: hDFCGF Assay for Monokine induced gamma interferon (MIG) Biomarker Activity (AID 2283063); details: primary human foreskin fibroblasts; actives raise or lower the signal
Procedure, shortened: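 ELISA read-out of MIG from primary human dermal fibroblasts 24 h post-dosing. Gain or loss of signal fitted bidirectionally, DMSO as baseline.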

Measured: AC50

c1ccc(-c2cccc(-c3ccccc3)c2)cc1
active: [2] 11.7 µM | [5] 11 µM | [6] 12.2 µM | [7] 20 µM | [8] 5.57 µM | [9] 12.4 µM | [10] 20 µM | [14] 7.05 µM
inactive: [1] | [3] | [4] | [11] | [12] | [13] | [15] | [16]

CN(C)C(=S)S
active: [2] 3.97 µM | [4] 30.9 µM | [5] 14.6 µM | [6] 27.1 µM | [7] 13 µM | [8] 36.9 µM | [9] 11.2 µM | [10] 33.6 µM
inactive: [1] | [3] | [11] | [12] | [13] | [14] | [15] | [17]

OC(Cc1ccccc1Cl)(Cn1cncn1)C1(Cl)CC1 (configuration not stated)
inactive: [1] | [2] | [3] | [4] | [5] | [6] | [7] | [8] | [9] | [10] | [11] | [12] | [13] | [14] | [15] | [18] | [16]

Clc1cccc(Cl)c1
inactive: [1] | [2] | [3] | [4] | [5] | [6] | [7] | [19] | [8] | [9] | [10] | [11] | [12] | [13] | [14] | [15] | [16]

Cc1cc(C)cc(C)c1
inactive: [1] | [2] | [3] | [4] | [5] | [6] | [7] | [8] | [9] | [10] | [11] | [12] | [13] | [14] | [15] | [16]
